Results published in PubChem BioAssay AID1347426 (Functional Genomics Laboratory (NCATS/FGL), 2020).
Out of some 31,000 sequences screened, about 1,400 (4.5%) were called active. Only a selection was taken, and actives are over-represented in it overall. Values without a mark were called inactive.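 How the source made its calls: active means median seed-adjusted z-score above 1 or below -1; inactive means the rest.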

Assay: Novel Modifiers of Survival Motor Neuron (SMN) Protein: Gene Identification via Genome-wide siRNA Screen;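 further: luminescence tracks full-length SMN protein made from the SMN2 reporter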
Conditions: HEK293T SMN2-luciferase reporter, siRNA knockdown, 72 h; actives lie on both sides
Procedure, shortened: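 siRNA screen, 10418 genes ×3 siRNAs; 1 pmol/well, lipid reverse transfection into HEK293T SMN2-luc reporter line. 72 h, 37 °C, 5% CO2; ONE-Glo readout. Data: neg-ctrl normalized, log10, MAD; hit = MAD >1.0 or < -1.0.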

Sequence | median seed-adjusted z-score
GGCUAUUAUUGACAUGGUUTT against PDE8B | 0.217
GGGACAGGCUGCAAAGAAATT against AARS2 | -0.52
GGAGGAUGACAAGAUCUAUTT against RNF113A | -0.128
UUUCCAAACAAGUACCUAATT against CKS2 | 0.0907
GAGUAUCUCUGAAACCUCUTT against IL1A | 1.12 (active)
GCAUUACAGUCUGAAUUGATT against PTPDC1 | -0.191
CCCACCAUGUUACAAGACATT against POLR2G | -4.19 (active)
CCAUGGAUAUGGAAACCCATT against ALPK3 | 0.365
GAACUAUGAAUAAAGCUUUTT against HAGHL | -0.334
GCAGUUCGAGAAGAACUUUTT against LMBR1 | 0.236
GAUUGUCUUCGGUCUAUUATT against STAM | 0
GAUUAUAAGUAUCUACGUUTT against GTPBP4 | 1.01 (active)
GUGUGGUACAGAACAUUUATT against GUCA1C | -0.617
CAGCCUUACUCAAUUUGUATT against EFS | -0.299
GGUUUUUGCUGGACAAACATT against PPP2R3C | 0.295
CAUGAUAUCUGGACCCAAATT against SSX3 | 0
CACCGUUCAUCUGCACAGATT against KATNA1 | -0.471
CUGUUUAAGCGAUGACAAATT against CFL2 | -0.148
UGAUAUUGCUUAGUCCAUUTT against PRLHR | 0
GGGAAAAAGUUCUUGCGUATT against USP12 | 0.121
CCUCCAACGUAUCAUGAGATT against CYP7A1 | -0.0092
GCAGAGUUUCGUACAAGGATT against KPNA6 | -1.54 (active)

Sequence | median seed-adjusted z-score
GGCUUCAUAUCUAGACUAATT against APOBEC3A | 0.467
GCACCUUUAGGCGAAGGAATT against SENP6 | -1.03 (active)
CCAGUGCUCCCGAAACUGATT against KRTAP5-5 | -1.07 (active)
CAGUCGUUGCUGUCAAAAATT against RGS9 | 0.0665
GGGACAUGGGAAUGCAAUATT against MSR1 | 0.0743
GGGUGUAAUUCAUAAGGGUTT against PSMD1 | -1.61 (active)
GGAGCUCUGUUGUGGAGAATT against FCGRT | -0.00396
CGGGAGUUUUUGGAACUGATT against MMS19L | 0.898
GCUUUGACCGUGUCCGAAATT against STT3A | 0
CUCUUAUGUUGGAUAUGUATT against USP14 | 0
GGACUAUUACAAAUCAAGATT against FLT3 | 0.418
CCAGGUCCCUAAUCAUGGATT against NOXA1 | -0.441
GAUCAGGAGUCCUUCAAUATT against RAB1A | 0.395
UCCUAUCAGAAGUUGCAUATT against RKHD4 | 0.0683
CCACAAGCUGCAUAAGAGATT against SPTBN4 | -0.0625
CGACUACAUGUUCAAGAUUTT against RAB3A | -0.0787
ACGUGUUUGCUUCCACAAATT against NEURL2 | 1.39 (active)
CCAGUGUCAUAAACCUGUATT against NUDT4 | -0.0306
GCCUUAUGAUGGAAGAGAUTT against EYA2 | 0.111
UCCUCAACGUGUGCGAUGATT against KCNG1 | -0.00995
GAGAUAGACUUGCUGAGCATT against TRIP6 | 1.03 (active)
AGACUUUGUUGUUACACUUTT against SYPL1 | -0.457

Sequence | median seed-adjusted z-score
GCAGACUCUCGACAUCCGATT against MAFK | 1.73 (active)
GCUAUGUCAUCACUACCAATT against KCNAB3 | 0.0697
GGUGCGGCCCUAUUACUUUTT against RPUSD2 | -0.215
GUAUGUCGGGUAUACCGUUTT against RAD54L2 | -0.0646
GCAUGUAAUGAGUAUCACATT against MRS2 | 1.38 (active)
GGAGCACAGAAUACCGGAATT against C3orf64 | 0.0771
CAAGGAGCAGGGAUAUGAATT against ADAP2 | -1.1 (active)
GGCUAACUCGAUUUAAGCATT against TIGD2 | -0.13
CUUUGACAGUGUUCGUGAATT against SGOL2 | 0.114
CCCAGAUCAUAUACUCCUATT against LYPLAL1 | -0.425
CCUCAAAUGCAGUAUUUUUTT against HMOX1 | 0.45
CAGUGACCUGCUUCCCUCATT against PROP1 | 0.303
GCGGUACUUUGAGCAGUUATT against P4HA2 | 0
GGGUUAGACGGAUACAAGATT against LILRA2 | -0.103
CAACCACAAUGUUCGUAAATT against GBF1 | -0.162
GGCAGUUAAUGGAACAAUUTT against MTMR7 | -0.207
CCAGAUAAAUCUAUAGCAATT against RCOR1 | -1.13 (active)
CUUCAGUUCGAAUACAUUUTT against RFC5 | -0.644
AGUUAGGCACAGUCAGACATT against POLD4 | 0.225
GCAGCUGUAUAAGUUACUATT against NFKB1 | 0.31
GGCUCAAGGGCUUUGCUGATT against ADSSL1 | 0.0976
GCUCCAAAUUGGUUGUAUUTT against PRKAG1 | 0.431

Sequence | median seed-adjusted z-score
GCCUUUUACGCAAACAUGUTT against P2RY8 | -0.136
GGACAGUCUUCUGUAUGCATT against RBM39 | -1.82 (active)
CCCAUAAUAUCAUUGAGAATT against SREBF2 | -0.606
GAAAGUGCUCGGUGCCUUUTT against HBB | -0.151
GUAUAAUCCUCAGAGCAAATT against CXXC1 | -0.841
AAAUCUUCGUGAACUUGGATT against MMD | 0.193
CGACAAUGUUAAGUUCAUATT against SULT6B1 | 0
ACUUUGCUCCUACUAUUCATT against NEGR1 | 0.194
CCAGGCUAUUUGUACCGAUTT against CCR6 | 0.103
CGUCAGAUCUGAACAAGAATT against CHST4 | 0.349
CAUUUUAGAUGGGCACAAUTT against GOSR2 | -1.25 (active)
GGAAAGUUCUUUAGACUUATT against ZNF529 | -0.243
GGAUCAACCGCUGCUUGAATT against HELT | -0.192
GCAAGAAUCCCUAAAGCAUTT against BAG2 | -0.87
GAAAUAAGGUUUUUGCAAATT against CCL25 | 0.0698
CAGCCUUAAUGGACACGAATT against MFGE8 | 0.0367
GGUGCAAUCAGAUAACAUATT against PPAPDC1A | 0.634
CCUGAACACACCUUACAUATT against RNASE8 | 0.00771
CGGACCCGCUGAGACAUUATT against HOXB6 | -0.168
CGACUACUACUACCCUGAUTT against CCR8 | -0.206
CACCAGCUAUGAACGAGAATT against THOC2 | -1.22 (active)
CCAUAGUAGUGACUACCAUTT against GRIA3 | -0.358

Sequence | median seed-adjusted z-score
CAGCUACGGAAGAACCUGATT against PHF21A | 0.179
CGAGUGUUCCCGGACAACATT against PODNL1 | -0.448
GUUCAGCCGUGGAAAGAAATT against WFDC6 | 0.0443
GGAGAGCUGUUGGUACUUUTT against TAAR9 | -1.07 (active)
GGGAAGAACAGAAUACUGATT against ZNF563 | 0.00283
GCUUUCUAUCGAUCCUCAATT against ZNF681 | 0.271
CCACGUGUUUCAAAGCAGATT against GPR172B | 0.184
CCAAUACAGUGGAACCUAUTT against ATXN1 | -0.024
CAACAAUCCUAUAAUUCCATT against UBE2Q2 | 0.146
GGACGGCUUUCUGCAAAGATT against GLRA2 | -0.927
GGUGGAUGGUAAUAAGGAATT against CTPS2 | 1.08 (active)
ACAGCGACCUUGCAAAGAATT against ZNF496 | -0.971
GGAUCAUCAUGGAAUUGUATT against PTK2B | 1.71 (active)
GGCUUCAGGUUAUAGUCAATT against OTX2 | -0.00351
GCAAGUCCACGUUCCUCAATT against GNA12 | 0.598
ACUUUGUCCGUGUGUCUUATT against SLC30A3 | -1.26 (active)
CCUACGUUACUUUCCCUCATT against FOXD4L6 | -0.137
CCAGUCACUGCAUAACAUUTT against PSMD9 | 0.266
CAUGUUCACUGCUACCGAUTT against LPP | -0.103
GCGCAAUAAUGAACGGCAATT against GALNT14 | 0
